Results taken from the supplement of paper PMC10849652.
Targets with a hit are over-represented here; the source holds about 7,900 in all. About 0.6% of all pairs of compound and target were hits. Values without a mark were called inactive.

Chain of UniProt P52597 (P52597 whole entry, looked up): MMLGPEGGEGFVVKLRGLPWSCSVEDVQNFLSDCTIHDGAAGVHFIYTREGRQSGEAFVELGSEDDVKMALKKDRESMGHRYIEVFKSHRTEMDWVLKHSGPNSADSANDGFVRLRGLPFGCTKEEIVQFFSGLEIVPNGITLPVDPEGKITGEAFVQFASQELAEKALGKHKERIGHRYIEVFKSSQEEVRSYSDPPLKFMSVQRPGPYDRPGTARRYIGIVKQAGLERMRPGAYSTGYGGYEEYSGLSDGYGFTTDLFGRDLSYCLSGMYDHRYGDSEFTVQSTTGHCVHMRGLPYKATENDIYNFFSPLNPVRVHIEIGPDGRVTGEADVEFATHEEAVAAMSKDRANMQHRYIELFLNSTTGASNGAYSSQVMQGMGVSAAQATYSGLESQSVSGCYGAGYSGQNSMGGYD
Chain of UniProt Q9NZC3 (Q9NZC3 whole entry, looked up): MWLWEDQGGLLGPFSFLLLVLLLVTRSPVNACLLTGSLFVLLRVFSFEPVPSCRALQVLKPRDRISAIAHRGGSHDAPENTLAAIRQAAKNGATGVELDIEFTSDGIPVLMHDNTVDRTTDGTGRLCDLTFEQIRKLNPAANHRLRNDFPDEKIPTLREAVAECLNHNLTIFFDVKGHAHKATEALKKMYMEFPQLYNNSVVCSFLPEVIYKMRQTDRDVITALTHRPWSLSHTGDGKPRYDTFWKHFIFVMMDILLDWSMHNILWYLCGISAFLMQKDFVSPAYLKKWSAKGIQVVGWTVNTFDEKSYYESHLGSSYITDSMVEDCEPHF
Chain of UniProt Q8TEQ6 (Q8TEQ6 whole entry, looked up): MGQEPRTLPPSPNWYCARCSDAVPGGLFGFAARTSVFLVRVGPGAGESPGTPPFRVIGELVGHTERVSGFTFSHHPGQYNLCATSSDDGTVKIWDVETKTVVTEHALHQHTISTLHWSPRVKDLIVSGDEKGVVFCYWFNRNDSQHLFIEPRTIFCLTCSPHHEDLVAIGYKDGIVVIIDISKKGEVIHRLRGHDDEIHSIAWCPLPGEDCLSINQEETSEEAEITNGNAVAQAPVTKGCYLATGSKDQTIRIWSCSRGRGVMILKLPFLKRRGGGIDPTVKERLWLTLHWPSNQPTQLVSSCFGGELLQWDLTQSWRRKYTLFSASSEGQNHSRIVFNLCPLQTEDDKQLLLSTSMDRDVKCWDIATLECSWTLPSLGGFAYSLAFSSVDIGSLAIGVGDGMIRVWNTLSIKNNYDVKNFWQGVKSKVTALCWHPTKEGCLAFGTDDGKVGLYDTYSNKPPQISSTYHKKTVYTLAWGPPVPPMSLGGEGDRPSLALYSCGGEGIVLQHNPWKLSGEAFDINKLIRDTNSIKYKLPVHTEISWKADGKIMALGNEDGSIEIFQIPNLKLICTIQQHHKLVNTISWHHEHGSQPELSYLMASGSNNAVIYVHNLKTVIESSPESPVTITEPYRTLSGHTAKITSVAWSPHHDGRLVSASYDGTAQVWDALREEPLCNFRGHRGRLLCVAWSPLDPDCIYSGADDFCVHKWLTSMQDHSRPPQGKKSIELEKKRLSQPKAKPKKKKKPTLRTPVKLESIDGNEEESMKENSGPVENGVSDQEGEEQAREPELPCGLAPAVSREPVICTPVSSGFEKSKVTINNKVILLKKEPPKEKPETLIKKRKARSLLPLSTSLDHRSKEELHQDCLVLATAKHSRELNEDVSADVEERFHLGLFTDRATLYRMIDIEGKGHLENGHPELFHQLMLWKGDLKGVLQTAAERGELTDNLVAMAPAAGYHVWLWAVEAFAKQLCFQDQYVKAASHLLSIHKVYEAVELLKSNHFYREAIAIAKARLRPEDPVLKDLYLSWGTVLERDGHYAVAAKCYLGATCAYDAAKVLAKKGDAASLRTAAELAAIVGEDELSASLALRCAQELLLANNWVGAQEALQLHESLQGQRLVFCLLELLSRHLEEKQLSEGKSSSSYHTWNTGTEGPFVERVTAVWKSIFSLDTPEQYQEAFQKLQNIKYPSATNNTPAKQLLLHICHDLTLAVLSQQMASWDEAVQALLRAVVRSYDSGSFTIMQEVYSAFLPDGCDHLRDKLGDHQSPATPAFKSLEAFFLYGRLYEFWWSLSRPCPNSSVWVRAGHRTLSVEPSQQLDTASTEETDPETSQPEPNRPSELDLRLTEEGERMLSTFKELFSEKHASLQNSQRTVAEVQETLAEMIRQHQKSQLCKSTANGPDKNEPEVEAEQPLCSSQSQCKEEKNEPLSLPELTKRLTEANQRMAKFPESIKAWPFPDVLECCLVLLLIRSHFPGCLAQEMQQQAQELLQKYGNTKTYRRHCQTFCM
Chain of UniProt P02008 (P02008 whole entry, looked up): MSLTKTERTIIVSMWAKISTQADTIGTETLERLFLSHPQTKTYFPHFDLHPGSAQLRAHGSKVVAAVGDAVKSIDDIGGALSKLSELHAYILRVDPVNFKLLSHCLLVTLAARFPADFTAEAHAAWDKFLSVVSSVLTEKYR
Chain of UniProt P49841 (P49841 whole entry, looked up): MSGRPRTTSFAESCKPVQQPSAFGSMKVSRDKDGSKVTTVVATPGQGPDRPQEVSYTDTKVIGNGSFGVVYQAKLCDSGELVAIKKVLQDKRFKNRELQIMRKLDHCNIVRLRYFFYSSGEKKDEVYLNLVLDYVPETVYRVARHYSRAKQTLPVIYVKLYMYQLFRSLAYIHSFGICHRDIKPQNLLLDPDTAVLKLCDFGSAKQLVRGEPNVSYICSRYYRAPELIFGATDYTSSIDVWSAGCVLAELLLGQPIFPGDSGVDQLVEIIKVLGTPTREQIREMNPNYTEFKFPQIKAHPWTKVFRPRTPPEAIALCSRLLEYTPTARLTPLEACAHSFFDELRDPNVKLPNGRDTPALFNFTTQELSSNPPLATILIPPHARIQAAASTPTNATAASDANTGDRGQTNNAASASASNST
Chain of UniProt Q03014 (Q03014 whole entry, looked up): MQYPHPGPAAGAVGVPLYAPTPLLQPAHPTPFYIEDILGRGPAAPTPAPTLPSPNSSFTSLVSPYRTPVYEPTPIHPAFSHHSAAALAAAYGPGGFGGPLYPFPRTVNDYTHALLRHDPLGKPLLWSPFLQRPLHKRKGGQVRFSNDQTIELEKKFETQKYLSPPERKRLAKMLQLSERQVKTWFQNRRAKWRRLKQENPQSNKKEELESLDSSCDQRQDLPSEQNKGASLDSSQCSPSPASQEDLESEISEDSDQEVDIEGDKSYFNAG
Chain of UniProt Q9BUP3 (Q9BUP3 whole entry, looked up): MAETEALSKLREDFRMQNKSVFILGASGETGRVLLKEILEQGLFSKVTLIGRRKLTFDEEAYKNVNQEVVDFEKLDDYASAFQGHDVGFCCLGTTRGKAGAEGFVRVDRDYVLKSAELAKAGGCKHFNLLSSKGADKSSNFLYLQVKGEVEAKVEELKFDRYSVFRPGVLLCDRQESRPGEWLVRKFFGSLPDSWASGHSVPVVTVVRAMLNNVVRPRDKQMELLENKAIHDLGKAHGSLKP
Chain of UniProt Q96JB3 (Q96JB3 whole entry, looked up): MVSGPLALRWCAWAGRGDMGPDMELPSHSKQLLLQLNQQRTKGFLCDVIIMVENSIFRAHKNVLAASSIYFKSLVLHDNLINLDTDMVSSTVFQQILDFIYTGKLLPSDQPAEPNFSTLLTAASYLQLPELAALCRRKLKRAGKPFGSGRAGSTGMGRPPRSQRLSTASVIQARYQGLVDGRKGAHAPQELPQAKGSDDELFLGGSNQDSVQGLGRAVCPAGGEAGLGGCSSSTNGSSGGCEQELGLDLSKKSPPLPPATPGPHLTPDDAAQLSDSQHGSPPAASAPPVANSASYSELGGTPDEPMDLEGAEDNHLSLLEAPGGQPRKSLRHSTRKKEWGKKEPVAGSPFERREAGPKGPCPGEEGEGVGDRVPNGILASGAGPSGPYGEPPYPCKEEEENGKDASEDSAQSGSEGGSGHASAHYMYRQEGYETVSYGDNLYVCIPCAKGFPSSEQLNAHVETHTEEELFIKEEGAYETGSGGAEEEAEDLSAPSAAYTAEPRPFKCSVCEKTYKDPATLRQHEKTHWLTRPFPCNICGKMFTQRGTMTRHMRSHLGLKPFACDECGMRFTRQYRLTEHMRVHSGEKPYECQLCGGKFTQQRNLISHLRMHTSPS
Chain of UniProt P63218 (P63218 whole entry, looked up): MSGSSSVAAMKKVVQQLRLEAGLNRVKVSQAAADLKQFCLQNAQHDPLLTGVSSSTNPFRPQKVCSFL
Chain of UniProt P29083 (P29083 whole entry, looked up): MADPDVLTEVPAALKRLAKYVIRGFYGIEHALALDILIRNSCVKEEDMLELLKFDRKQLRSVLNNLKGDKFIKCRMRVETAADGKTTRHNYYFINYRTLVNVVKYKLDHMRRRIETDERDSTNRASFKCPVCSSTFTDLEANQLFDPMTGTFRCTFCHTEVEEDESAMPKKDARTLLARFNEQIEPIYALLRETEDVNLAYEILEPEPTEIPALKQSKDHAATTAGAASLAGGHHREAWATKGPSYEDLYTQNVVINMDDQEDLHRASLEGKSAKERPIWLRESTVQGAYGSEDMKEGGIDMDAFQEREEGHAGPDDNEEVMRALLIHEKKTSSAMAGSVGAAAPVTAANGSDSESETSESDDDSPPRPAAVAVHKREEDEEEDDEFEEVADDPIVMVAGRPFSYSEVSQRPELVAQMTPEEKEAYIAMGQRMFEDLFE
Chain of UniProt O15347 (O15347 whole entry, looked up): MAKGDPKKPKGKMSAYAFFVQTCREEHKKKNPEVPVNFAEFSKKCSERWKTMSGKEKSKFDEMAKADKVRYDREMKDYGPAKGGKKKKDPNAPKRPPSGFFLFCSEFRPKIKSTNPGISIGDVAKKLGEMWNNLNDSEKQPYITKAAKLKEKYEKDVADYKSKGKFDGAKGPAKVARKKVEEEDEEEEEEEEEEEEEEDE
Chain of UniProt P0CL80 (P0CL80 whole entry, looked up): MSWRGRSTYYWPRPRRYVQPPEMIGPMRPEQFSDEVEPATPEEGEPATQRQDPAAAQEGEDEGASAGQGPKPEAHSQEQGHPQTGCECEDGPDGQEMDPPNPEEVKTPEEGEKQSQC
Chain of UniProt P0C0S5 (P0C0S5 whole entry, looked up): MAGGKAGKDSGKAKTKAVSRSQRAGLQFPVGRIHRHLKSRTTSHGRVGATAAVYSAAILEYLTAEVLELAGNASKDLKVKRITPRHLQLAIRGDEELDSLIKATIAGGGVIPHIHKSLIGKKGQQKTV

What follows are targets tested with C1=CC2=C(C=CC(=C2)/C=C\3/C(=O)NC(=NCC4=CC=CS4)S3)N=C1 (assay: log2 fold change, soluble protein after heating vs DMSO (PISA); higher = thermal stabilisation; K562 cells, 10 uM, 30 min; active = over 0.2 and 3.5 SD of the protein, either way, in both replicates (recomputed)).
Outline: (§1)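 For each measurement, 10 μM compound was applied for 30 min to K562 cells at 2×10^6 cells/mL. Aliquots were heated for 3 min across 48°C-58°C, pooled, and extracted in PBS with 0.5% NP-40 at 4°C; the supernatant after 21,000xg for 90 min was soluble protein. This was quantified by TMTpro 16plex LC-MS/MS with channel sums equalised, and thermal stability was reported relative to control samples from duplicates, on a log2 fold-change scale.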
For HMGB3 (UniProt O15347), the log2 fold change was -0.267 (active). With HNRNPUL1 (UniProt Q9BUJ2) the log2 fold change was 0.001. FANCD2 isoform 1 (UniProt Q9BXW9) was tested, and the log2 fold change was 0.145. Work on HOOK3 (UniProt Q86VS8) yielded a log2 fold change of 0.055. In the case of HECTD1 (UniProt Q9ULT8), the log2 fold change is reported as 0.025. Work on HDGFL2 (UniProt Q7Z4V5) yielded a log2 fold change of -0.046. Work on GTF2E1 (UniProt P29083) yielded a log2 fold change of 0.094. With IFI30 (UniProt P13284) the log2 fold change was -0.089. GSK3B isoform 2 (UniProt P49841) gave a log2 fold change of 0.038. GIGYF2 (UniProt Q6Y7W6) was tested, and the log2 fold change was 0.05. Work on GPAT4 (UniProt Q86UL3) yielded a log2 fold change of -0.016. Target HTATIP2 isoform 3 (UniProt Q9BUP3) has a log2 fold change of -0.143. Target H2AZ1 (UniProt P0C0S5) has a log2 fold change of -0.087. IFRD2 isoform 2 (UniProt Q12894) showed a log2 fold change of 0.048. With GEMIN5 (UniProt Q8TEQ6) the log2 fold change was 0.037. HIC2 (UniProt Q96JB3) was tested, and the log2 fold change was -0.159. GTF2B (UniProt Q00403) was tested, and the log2 fold change was 0.149. IDH3A (UniProt P50213) showed a log2 fold change of 0.021. Target HNRNPF (UniProt P52597) has a log2 fold change of -0.098. With GAGE12F (UniProt P0CL80) the log2 fold change was 0.08. With GDE1 (UniProt Q9NZC3) the log2 fold change was -0.047. For GLB1 (UniProt P16278), the log2 fold change was 0.018. With FASTKD1 (UniProt Q53R41) the log2 fold change was -0.072. For GALNT4 (UniProt Q8N4A0), the log2 fold change was 0.086. Target HHEX (UniProt Q03014) has a log2 fold change of 0.008. HPCAL1 (UniProt P37235) was tested, and the log2 fold change was 0. GNG5 (UniProt P63218) showed a log2 fold change of 0.031. With GLYR1 (UniProt Q49A26) the log2 fold change was -0.352. HLTF (UniProt Q14527) gave a log2 fold change of 0.034. Work on GTF2E2 (UniProt P29084) yielded a log2 fold change of 0.09. HADHB (UniProt P55084) showed a log2 fold change of 0.063. Work on HBZ (UniProt P02008) yielded a log2 fold change of 0.143. FBXO42 (UniProt Q6P3S6) showed a log2 fold change of 0.025. GALNT11 (UniProt Q8NCW6) showed a log2 fold change of 0.122. GNB2 (UniProt P62879) gave a log2 fold change of -0.016.

These targets were tested with C1=CC2=NC=CN=C2C=C1/C=C/3\C(=O)NC(=O)S3 in the same assay as above.
Outline: as §1
For HMGB3 (UniProt O15347), the log2 fold change was -0.042. HNRNPUL1 (UniProt Q9BUJ2) was tested, and the log2 fold change was -0.01. In the case of FANCD2 isoform 1 (UniProt Q9BXW9), the log2 fold change is reported as 0.02. HOOK3 (UniProt Q86VS8) showed a log2 fold change of 0.032. In the case of HECTD1 (UniProt Q9ULT8), the log2 fold change is reported as 0.087. HDGFL2 (UniProt Q7Z4V5) was tested, and the log2 fold change was 0.048. GTF2E1 (UniProt P29083) gave a log2 fold change of 0.007. Work on IFI30 (UniProt P13284) yielded a log2 fold change of 0.026. For GSK3B isoform 2 (UniProt P49841), the log2 fold change was -0.013. Work on GIGYF2 (UniProt Q6Y7W6) yielded a log2 fold change of 0.014. With GPAT4 (UniProt Q86UL3) the log2 fold change was -0.016. In the case of HTATIP2 isoform 3 (UniProt Q9BUP3), the log2 fold change is reported as 0.005. In the case of H2AZ1 (UniProt P0C0S5), the log2 fold change is reported as 0.169. For IFRD2 isoform 2 (UniProt Q12894), the log2 fold change was 0.082. GEMIN5 (UniProt Q8TEQ6) gave a log2 fold change of 0.045. HIC2 (UniProt Q96JB3) was tested, and the log2 fold change was -0.08. With GTF2B (UniProt Q00403) the log2 fold change was 0.027. IDH3A (UniProt P50213) showed a log2 fold change of 0.017. HNRNPF (UniProt P52597) was tested, and the log2 fold change was 0.017. Work on GAGE12F (UniProt P0CL80) yielded a log2 fold change of 0.025. GDE1 (UniProt Q9NZC3) showed a log2 fold change of 0.05. Work on GLB1 (UniProt P16278) yielded a log2 fold change of -0.028. Target FASTKD1 (UniProt Q53R41) has a log2 fold change of -0.033. GALNT4 (UniProt Q8N4A0) was tested, and the log2 fold change was 0.044. HHEX (UniProt Q03014) showed a log2 fold change of -0.022. Work on HPCAL1 (UniProt P37235) yielded a log2 fold change of 0.057. GNG5 (UniProt P63218) gave a log2 fold change of -0.001. In the case of GLYR1 (UniProt Q49A26), the log2 fold change is reported as 0.1. Target HLTF (UniProt Q14527) has a log2 fold change of -0.067. GTF2E2 (UniProt P29084) showed a log2 fold change of 0.003. HADHB (UniProt P55084) gave a log2 fold change of 0.024. In the case of HBZ (UniProt P02008), the log2 fold change is reported as 0.006. FBXO42 (UniProt Q6P3S6) gave a log2 fold change of 0.055. GALNT11 (UniProt Q8NCW6) showed a log2 fold change of 0.118. For GNB2 (UniProt P62879), the log2 fold change was 0.007.
